Data published in PubChem BioAssay.
Calls of active or inactive are those of the source.

How the values were obtained:
Albumin (Bos taurus) = Albumin (Bos taurus) (UniProt P02769); assay: bovine serum albumin binders on microarray, profiling panel, artefact control for SMM control protein annotation, biochemical, small-molecule microarray, Alexa647 label, 635/667 nm fluorescence (AID 1118); conditions: BSA-A647 binding, fluorescence 635 nm, higher = more signal;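 further: score merges 667 nm emission intensity and signal-to-noise per printed compound spot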
Albumin (Bos taurus), sequence (P02769 whole entry, looked up): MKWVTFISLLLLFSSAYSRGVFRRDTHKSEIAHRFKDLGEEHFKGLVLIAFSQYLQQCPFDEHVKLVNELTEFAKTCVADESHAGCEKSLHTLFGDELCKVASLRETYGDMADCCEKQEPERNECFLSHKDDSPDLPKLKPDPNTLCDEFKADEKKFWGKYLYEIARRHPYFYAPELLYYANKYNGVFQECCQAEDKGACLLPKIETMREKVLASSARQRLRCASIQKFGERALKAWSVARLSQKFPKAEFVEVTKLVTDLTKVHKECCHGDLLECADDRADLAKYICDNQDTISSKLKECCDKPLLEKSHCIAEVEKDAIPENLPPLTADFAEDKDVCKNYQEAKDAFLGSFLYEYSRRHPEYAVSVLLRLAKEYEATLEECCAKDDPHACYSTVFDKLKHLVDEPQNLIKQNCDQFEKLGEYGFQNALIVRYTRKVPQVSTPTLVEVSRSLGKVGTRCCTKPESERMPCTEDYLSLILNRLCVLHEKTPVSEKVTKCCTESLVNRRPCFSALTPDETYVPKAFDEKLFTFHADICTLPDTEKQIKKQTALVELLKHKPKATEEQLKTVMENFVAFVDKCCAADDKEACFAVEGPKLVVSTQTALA

[1] = small-molecule microarray binders of probe aXIP, primary screen, biochemical, NeuroSMM set, 635/667 nm fluorescence (AID 1119); conditions: higher = more signal, called active from +8 up or from −8 down;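 further: probe is the protein aXip251-270 applied at 1 µg/mL to compound-printed slides; binding of probe to printed compounds measured as 667 nm fluorescence plus signal to noise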
[2] = small-molecule binders of probe aNOTCH3, primary screen, biochemical, small-molecule microarray, 635/667 nm fluorescence (AID 1120); conditions: higher = more signal;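 further: probe is a biotin-tagged antibody raised against NOTCH3 rather than NOTCH3 protein; score merges spot fluorescence near 667 nm with spot signal to noise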
[3] = small-molecule binders of probe aNOTCH2, primary screen, biochemical, small-molecule microarray, 635/667 nm fluorescence (AID 1121); conditions: higher = more signal;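 further: score merges feature fluorescence read at 667 nm with its signal to noise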
[4] = target: Carbonic anhydrase 2 (Homo sapiens) (UniProt P00918); assay: CAII small-molecule binders, profiling panel, biochemical, small-molecule microarray, Alexa647-labelled CAII (AID 1122); conditions: CAII-A647 binding fluorescence, higher = more signal
[5] = COS7 lysate on small-molecule microarray, probe aHis, 635 nm (AID 1123); conditions: COS7 cell lysate, fluorescence, higher = more signal;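 further: z-score combines 667nm fluorescence intensity with signal-to-noise per printed compound spot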
[6] = compound binding in COS7 lysate, probe aLAP1, primary screen, cell lysate, small-molecule microarray (AID 1124); conditions: probe aLAP1, fluorescence, higher = more signal;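 further: lysate comes from COS7 cells expressing LAP1 and is applied at 0.3 µg/mL; score merges spot fluorescence near 667 nm with signal-to-noise over triplicate slides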
Sam68 (KHDRBS1) = assay: Sam68 small-molecule binders, primary screen, biochemical, small-molecule microarray, 635 nm fluorescence (AID 1125); conditions: small-molecule microarray binding, higher = more signal;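 further: score merges 667 nm channel intensity with signal to noise over triplicate slides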
[7] = system: Chordin-like protein 2 (CHRDL2); assay: CHRDL2 small-molecule binders, primary screen, biochemical, small-molecule microarray, 635 nm fluorescence (AID 1126); conditions: small-molecule microarray binding, fluorescence 635 nm; higher = more signal;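 further: printed compound slides probed with Chrdl2 protein at 4 µg/mL for 1 h at 4 C; score merges 667 nm emission intensity with signal to noise over three replicate slides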
[8] = target: Concanavalin-A (Canavalia ensiformis) (UniProt P02866); assay: ConA small-molecule binders, primary screen, artefact control for SMM control protein annotation, biochemical, small-molecule microarray, Alexa647 label, 635 nm (AID 1127); conditions: ConA-A647 binding fluorescence, higher = more signal;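 further: z combines 667 nm emission intensity with signal-to-noise across three replicate slides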
Concanavalin-A (Canavalia ensiformis), sequence (P02866 whole entry, looked up): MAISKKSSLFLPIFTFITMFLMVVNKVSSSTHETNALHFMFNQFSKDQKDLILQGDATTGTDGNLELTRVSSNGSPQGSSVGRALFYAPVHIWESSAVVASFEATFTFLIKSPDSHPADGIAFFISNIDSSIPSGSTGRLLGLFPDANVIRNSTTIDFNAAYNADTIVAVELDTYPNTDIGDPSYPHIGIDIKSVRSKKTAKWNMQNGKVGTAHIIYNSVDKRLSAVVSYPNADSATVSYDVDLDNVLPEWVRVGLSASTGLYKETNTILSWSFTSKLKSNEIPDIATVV

[9] = anti-His antibody binders, primary screen, artefact control for SMM control protein annotation, biochemical, small-molecule microarray, 635 nm fluorescence (AID 1128); conditions: anti-His Alexa647 antibody binding, higher = more signal;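 further: score merges feature fluorescence with signal-to-noise for each printed compound spot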
[10] = system: Human papillomavirus type 1a E7 protein (residues 1-88); assay: HPV1a E7 small-molecule binders, primary screen, biochemical, small-molecule microarray, residues 1-88, 635 nm (AID 1129); conditions: small-molecule microarray binding, fluorescence 635 nm; higher = more signal
[11] = target: Focal adhesion kinase 1 (Homo sapiens) (UniProt Q05397); assay: small-molecule microarray binders of FAK, primary screen, biochemical, 635/667 nm fluorescence, BSA, DTT (AID 1130); conditions: PTK2 binding, 635 nm fluorescence, higher = more signal;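 further: composite of spot emission at 667 nm and signal to noise over triplicate slides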
Focal adhesion kinase 1 (Homo sapiens), sequence (Q05397 whole entry, looked up): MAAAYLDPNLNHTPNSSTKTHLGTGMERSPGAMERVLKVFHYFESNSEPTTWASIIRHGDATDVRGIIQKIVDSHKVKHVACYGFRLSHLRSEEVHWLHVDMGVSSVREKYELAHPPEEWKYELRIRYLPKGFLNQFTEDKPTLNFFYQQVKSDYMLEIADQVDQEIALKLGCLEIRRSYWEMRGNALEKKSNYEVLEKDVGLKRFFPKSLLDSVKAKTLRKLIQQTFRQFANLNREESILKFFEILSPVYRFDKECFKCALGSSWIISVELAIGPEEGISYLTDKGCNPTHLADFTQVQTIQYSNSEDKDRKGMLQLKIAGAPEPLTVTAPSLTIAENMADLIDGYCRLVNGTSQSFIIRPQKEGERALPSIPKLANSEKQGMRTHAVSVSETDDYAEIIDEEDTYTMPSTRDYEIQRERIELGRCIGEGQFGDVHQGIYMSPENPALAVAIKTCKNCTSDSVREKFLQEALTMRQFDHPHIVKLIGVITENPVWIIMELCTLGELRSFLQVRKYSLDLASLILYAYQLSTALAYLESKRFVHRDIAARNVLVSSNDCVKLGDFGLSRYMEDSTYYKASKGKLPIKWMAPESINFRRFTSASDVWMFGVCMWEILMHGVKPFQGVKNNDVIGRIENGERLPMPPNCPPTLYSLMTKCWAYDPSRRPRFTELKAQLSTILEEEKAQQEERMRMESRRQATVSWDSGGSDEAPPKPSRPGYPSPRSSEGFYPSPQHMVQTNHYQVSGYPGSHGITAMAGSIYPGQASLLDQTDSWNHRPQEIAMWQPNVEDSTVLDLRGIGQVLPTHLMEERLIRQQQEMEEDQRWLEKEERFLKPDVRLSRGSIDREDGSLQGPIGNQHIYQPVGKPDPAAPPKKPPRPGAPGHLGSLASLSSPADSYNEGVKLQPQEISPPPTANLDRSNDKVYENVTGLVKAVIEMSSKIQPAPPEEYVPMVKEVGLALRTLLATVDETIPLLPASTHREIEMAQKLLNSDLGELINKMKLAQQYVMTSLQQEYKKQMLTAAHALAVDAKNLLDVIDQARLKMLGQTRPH

[12] = system: Fibrinogen (Alexa647-labelled); assay: fibrinogen binders on compound microarrays, profiling panel, artefact control for SMM control-protein annotation, biochemical, small-molecule microarray, 635/667 nm fluorescence (AID 1131); conditions: fibrinogen-A647 binding fluorescence, higher = more signal;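 further: z-score merges 667 nm fluorescence with per-spot signal-to-noise over triplicate slides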
[13] = target: Follistatin (Homo sapiens) (UniProt P19883); assay: follistatin binders on small-molecule microarrays, primary screen, biochemical, small-molecule microarray, 635/667 nm fluorescence (AID 1132); conditions: FST binding, 635 nm fluorescence, higher = more signal
Follistatin (Homo sapiens), sequence (P19883 whole entry, looked up): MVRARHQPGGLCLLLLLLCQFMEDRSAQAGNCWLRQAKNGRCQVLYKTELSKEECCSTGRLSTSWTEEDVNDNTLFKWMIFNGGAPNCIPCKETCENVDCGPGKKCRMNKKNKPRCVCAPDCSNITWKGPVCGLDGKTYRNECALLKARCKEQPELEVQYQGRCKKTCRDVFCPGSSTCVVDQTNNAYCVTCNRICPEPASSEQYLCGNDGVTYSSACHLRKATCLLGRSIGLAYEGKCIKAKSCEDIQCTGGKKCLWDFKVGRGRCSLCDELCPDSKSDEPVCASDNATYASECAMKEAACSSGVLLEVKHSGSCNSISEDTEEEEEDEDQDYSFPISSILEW

[14] = target: Fibroblast growth factor 2 (Homo sapiens) (UniProt P09038); assay: FGF2 binders on small-molecule microarrays, primary screen, biochemical, small-molecule microarray, 635/667 nm fluorescence (AID 1133); conditions: small-molecule microarray binding, FGF2, fluorescence 635/667; higher = more signal
Fibroblast growth factor 2 (Homo sapiens), sequence (P09038 whole entry, looked up): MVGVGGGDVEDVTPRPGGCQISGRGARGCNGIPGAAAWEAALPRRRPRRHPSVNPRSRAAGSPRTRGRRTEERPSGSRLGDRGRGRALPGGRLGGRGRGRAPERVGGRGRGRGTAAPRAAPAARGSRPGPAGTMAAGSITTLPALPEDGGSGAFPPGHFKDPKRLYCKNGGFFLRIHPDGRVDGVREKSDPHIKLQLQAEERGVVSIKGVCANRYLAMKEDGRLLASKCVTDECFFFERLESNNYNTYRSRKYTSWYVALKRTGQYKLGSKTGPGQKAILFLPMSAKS

[15] = mitochondrial membrane potential change in A549 cells, profiling panel, cell-based, JC-1 fluorescence, basal, 24 h, 100 nL (AID 1138); conditions: higher = more signal;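 further: A549 lung adenocarcinoma cells under basal conditions with no added stimulus; test concentration not given here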
Lefty1 = Lefty1 binders on small-molecule microarrays, primary screen, biochemical, small-molecule microarray, 635/667 nm fluorescence (AID 1139); conditions: small-molecule microarray binding, fluorescence 635/667; higher = more signal
[16] = system: wheat germ agglutinin (Triticum aestivum), Alexa647-labelled; assay: wheat germ agglutinin binders on compound microarrays, profiling panel, artefact control for SMM control-protein annotation, biochemical, small-molecule microarray, 635/667 nm fluorescence (AID 1140); conditions: WGA-A647 binding, 635 nm fluorescence, higher = more signal;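 further: score merges 667 nm feature emission with signal to noise over triplicate slides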
[17] = target: Luciferin 4-monooxygenase (Photinus pyralis) (UniProt P08659); assay: firefly luciferase enzyme inhibitors, primary screen, biochemical, luminescence, purified enzyme, 2006 set (AID 1141); conditions: SteadyGlo luminescence, 30 min, higher = more signal, called active from +8 up or from −8 down;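 further: cell-free assay with purified firefly luciferase at 100 ng per well in PBS; test concentration not given here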
Luciferin 4-monooxygenase (Photinus pyralis), sequence (P08659 whole entry, looked up): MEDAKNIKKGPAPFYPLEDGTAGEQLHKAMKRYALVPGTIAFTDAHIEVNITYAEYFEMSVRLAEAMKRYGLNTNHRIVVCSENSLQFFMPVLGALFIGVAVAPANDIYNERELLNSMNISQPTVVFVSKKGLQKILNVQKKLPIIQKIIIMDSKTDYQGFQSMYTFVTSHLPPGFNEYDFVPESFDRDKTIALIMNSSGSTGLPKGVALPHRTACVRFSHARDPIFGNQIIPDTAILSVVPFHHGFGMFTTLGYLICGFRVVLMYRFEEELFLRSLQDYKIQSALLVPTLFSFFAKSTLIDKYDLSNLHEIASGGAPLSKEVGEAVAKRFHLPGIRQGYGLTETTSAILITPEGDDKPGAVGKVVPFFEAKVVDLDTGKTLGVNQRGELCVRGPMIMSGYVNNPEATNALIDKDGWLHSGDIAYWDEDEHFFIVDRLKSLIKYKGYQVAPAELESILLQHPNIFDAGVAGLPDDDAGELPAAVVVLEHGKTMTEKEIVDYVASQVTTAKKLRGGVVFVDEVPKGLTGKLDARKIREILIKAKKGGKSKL

Compound | composite z-score (Albumin (Bos taurus)) | composite Z-score [1] | composite z-score [2] | composite z-score [3] | composite z-score [4] | composite z-score [5] | composite z-score [6] | composite z-score (Sam68 (KHDRBS1)) | composite z-score [7] | composite z-score [8] | composite z-score [9] | composite z-score [10] | composite z-score [11] | composite z-score [12] | composite z-score [13] | composite z-score [14] | z-score [15] | composite z-score (Lefty1) | composite z-score [16] | z-score [17]
CC(C)NC(=O)[C@@H]1c2ccccc2C(=O)N(Cc2cc(C(F)(F)F)cc(C(F)(F)F)c2)[C@H]1c1ccc(CO)cc1 | 0.52 | 1.21 (inactive) | -0.0931 | -0.0052 | 0.298 | 2.38 | 0.706 | 1.3 | 0.0933 | 1.09 | 0.913 | 1.16 | 0.528 | 0.936 | 1 | 0.507 | 1.98 | 0.312 | 0.375 | 0.487 (inactive)
COc1cc(C(O)C2C=CC3C(=O)N(C)C(=O)C3N2NC(=O)OC(C)(C)C)cc(OC)c1OC (stereo not given) | 1.03 | 0.523 (inactive) | 0.576 | 0.46 | 0.682 | 2.63 | 0.954 | 1.26 | -0.217 | 0.92 | 1.28 | 1.21 | 0.474 | 1.03 | 0.0314 | -0.0371 | -0.54 | -0.338 | 0.807 | 0.225 (inactive)
CC(=O)NCCCC[C@@H]1NC(=O)[C@@H]2C[C@H](C(=O)NCCCC[N+](C)(C)C)[C@H](c3cccc(OCCO)c3)N2C1=O | -0.134 | 0.0725 (inactive) | 0.0426 | -0.125 | 0.799 | 0.661 | 0.331 | -1.33 | 0.349 | -0.0028 | 1.5 | -0.411 | 0.164 | -1.39 | 1.4 | 1.57 | -0.251 | 0.512 | 0.994 | 0.0595 (inactive)
C[C@H]1NC(=O)C([C@@H](C)OCc2ccccc2)NC(=O)[C@@]23C(=O)N[C@@H](Cc4ccccc4)C2[C@H](C)[C@@]2(C)O[C@H]2C3/C=C/CC/C=C/CNC1=O (stereo not given in full) | 0.506 | -0.169 (inactive) | -0.0647 | -0.0131 | 0.665 | -0.308 | 0.03 | -0.389 | 0.634 | -1.38 | -0.342 | -0.413 | -0.305 | 0.42 | 0.607 | 0.588 | -0.198 | 0.331 | 0.384 | -0.749 (inactive)
CC(=O)NCCCC[C@@H]1NC(=O)[C@H]2C[C@@H](C(=O)NCCCCCN)[C@@H](c3cccc(OCCO)c3)N2C1=O | 0.796 | -0.306 (inactive) | 0.0493 | -0.0878 | 0.715 | 0.898 | 0.2 | 0.993 | 0.218 | 1.2 | 2.38 | 0.759 | 1.38 | 0.829 | 0.763 | 0.275 | 0.0821 | 0.279 | 1.1 | -0.0548 (inactive)
